# Reference: PubChem BioAssay AID1117264 (The Scripps Research Institute Molecular Screening Center, 2014)
# Hit rate of the full screen: of about 89,000 compounds, about 440 (0.49%) were called active. This excerpt belongs to a sample that is enriched for actives. A number with no mark means an inactive call.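 The calls were made as follows: active = inhibition above the mean inhibition across all screened compounds plus 3 SD (cut at about 11% in these data); inactive = the rest.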
# Target: RNA-editing ligase 1, mitochondrial (Trypanosoma brucei brucei) (UniProt P86926)
# Assay: T. brucei editing ligase REL1 blockade – biochemical, FRET fluorescence, primary screen (AID 1117264);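 also: 0% = plate median of test wells and 100% = NSC42067 control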
# Settings: TbREL1 RNA ligation, at 9.66 µM, active compounds read high
# RNA-editing ligase 1, mitochondrial (Trypanosoma brucei brucei), sequence (P86926 whole entry, looked up): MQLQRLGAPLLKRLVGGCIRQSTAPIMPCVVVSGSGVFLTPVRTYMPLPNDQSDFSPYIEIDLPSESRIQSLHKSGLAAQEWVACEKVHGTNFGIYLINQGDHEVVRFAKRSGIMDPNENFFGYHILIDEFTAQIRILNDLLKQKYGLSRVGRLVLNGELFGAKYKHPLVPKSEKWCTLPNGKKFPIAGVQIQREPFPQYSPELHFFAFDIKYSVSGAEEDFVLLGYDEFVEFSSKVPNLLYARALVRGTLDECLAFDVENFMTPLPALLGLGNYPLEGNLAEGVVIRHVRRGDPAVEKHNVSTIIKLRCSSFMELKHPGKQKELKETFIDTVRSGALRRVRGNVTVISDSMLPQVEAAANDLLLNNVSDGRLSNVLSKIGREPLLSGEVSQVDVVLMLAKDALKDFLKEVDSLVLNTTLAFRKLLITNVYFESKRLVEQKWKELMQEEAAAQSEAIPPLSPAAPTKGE
row,SMILES,inhibition
1,Nc1nonc1-n1nnc(C(=O)N/N=C/C2CCCCC2)c1-c1ccccc1,2.56%
2,Cc1c(Cl)cccc1NC(=O)NCCCN1CCCC1=O,5.26%
3,Cc1ccccc1NC(=O)Cn1cc(C(=O)C2CC2)c2ccccc21,2.47%
4,O=C(CCCCCN1C(=O)C2C3C=CC(C3)C2C1=O)Nc1ccccn1 (stereo unspecified),-1.93%
5,O=C(NN=Cc1ccc([N+](=O)[O-])cc1)C1CC1,-3.07%
6,O=C(Nc1ccc(N2CCN(C(=O)c3ccccc3)CC2)c(Cl)c1)c1ncn[nH]1,-4.97%
7,O=C(COC(=O)/C=C/c1ccc2c(c1)OCO2)NC1CCS(=O)(=O)C1 (stereo unspecified),-1.84%
8,O=C(CSc1nc(O)c(Cc2ccccc2)c(=O)[nH]1)Nc1nc2c(s1)CCCC2,-3.09%
9,COc1ccccc1NC(=S)N1CCN(C(c2ccccc2)c2ccccc2)CC1,-6.34%
10,Cc1c(C(=O)OCC(=O)N2CCCC2=O)oc2ccccc12,-0.28%
11,Cc1ccc(Nc2nc(N)nc(CN3CCN(Cc4ccccc4)CC3)n2)cc1Cl,-4.51%
12,COc1cccc(CNC(=O)CNS(=O)(=O)c2ccc3nc(C)sc3c2)c1OC,-4.98%
13,CCOC(=O)c1ccc(NC(=S)N2CCCC2)cc1,-1.43%
14,COc1ccc(N(Cc2ccc(N(C)C)cc2)C(=O)c2ccc(S(C)(=O)=O)cc2)cc1,-9.41%
15,Fc1cc(Br)ccc1NC(=S)Nc1cccnc1,-1.64%
16,CC1CN(CC(=O)NC(C)c2ccccc2)CC(C)O1 (stereo unspecified),1.72%
17,CC(C)C[C@H]1CN=C(Nc2ccccc2)N1CC1CCCCC1,4.52%
18,CCOc1ccc(NC(=O)CCCCCN2C(=O)[C@@H]3Cc4ccccc4CN3C2=O)cc1,-0.69%
19,COC(=O)c1ccc2c(c1)S(=O)(=O)NC2C (stereo unspecified),-0.32%
20,O=C(NCC(c1ccco1)N1CCc2ccccc21)c1cccc(F)c1 (stereo unspecified),-8.09%
21,O=C(c1ccc(CN2CCOCC2)cc1)N1CCN(c2ccccc2F)CC1,-3.62%
22,COC(=O)[C@@]12CCCCC=C1N(CCc1ccc(Cl)cc1)C(=O)[C@H]2CC(=O)NCc1ccc(OC)c(OC)c1,-3.3%
23,COC(=O)c1cc(S(=O)(=O)N2CCN(C(=O)C3CCCO3)CC2)cn1C (stereo unspecified),0.88%

row,SMILES,inhibition
1,COC(=O)C1=C(C)N(Cc2ccccc2)C(=NCCCOC(C)C)N[C@H]1c1ccccc1,8.47%
2,C=CCNC(=S)NNC(=O)c1cc(Cl)ccc1OC,-1.18%
3,Cc1ccccc1N1CCN(C(=O)c2cccnc2)CC1,-0.77%
4,Cc1nc2ccc(C(=O)N3CCN(C(=O)C(C)(C)C)CC3)cc2n1C1CCCC1,-0.3%
5,Cc1ccc2c(c1)nnc1nnc(SCC(=O)O)n12,1.61%
6,O=C(Cn1nnc(N2CCCCC2)n1)c1ccc(Cl)c(Cl)c1,2.76%
7,O=C(NCc1ccccc1)[C@@H]1CSC2c3ccccc3C(=O)N21 (stereo partly specified),18.5% (active)
8,COc1cccc(NC(=O)CN(C)C(=O)CSCc2nc3scc(-c4cccs4)c3c(=O)[nH]2)c1,-0.31%
9,CCOC(=O)N1CCN(Cc2nc(Cc3cccc(C(F)(F)F)c3)no2)CC1,1.05%
10,COC(=O)C1=C(C)N(Cc2cccc(C(F)(F)F)c2)C(=NCc2ccccc2)NC1c1ccccc1C(F)(F)F (stereo unspecified),18.8% (active)
11,Cc1cccc(NC(=O)CN2CCN(CC(=O)NCC3(N4CCCCC4)CCCCC3)CC2)c1C,-4.34%
12,Cc1nnsc1C(=O)Nc1cccc(Cl)c1C,11.4% (active)
13,Cn1c(=O)c2c(nc(NCc3ccccc3)n2CC(N)=O)n(C)c1=O,-2.6%
14,CCN(C(=O)CSc1nnc(-c2ccc(OC(F)F)cc2)n1N)C1CCS(=O)(=O)C1 (stereo unspecified),-0.55%
15,COC(=O)C(C)Oc1ccc2c(c1)O/C(=C\c1cccc(Br)c1)C2=O (stereo unspecified),1.78%
16,COc1cccc(NC(=O)CCNS(=O)(=O)c2ccc3c(c2)oc(=O)n3C)c1,3.31%
17,Cc1nc(Cl)c(C#N)c2c1CCCC2,8.75%
18,Cc1ccc(NC(=O)Cn2cccc2C2=NC(c3ccccc3)CO2)c(C)c1 (stereo unspecified),-0.96%
19,Cc1c(S(=O)(=O)NC(C)c2ccccc2)c(=O)n(C)c(=O)n1C (stereo unspecified),0.77%
20,CNc1nc(Nc2ccc(C)c(Cl)c2)nc(N)c1[N+](=O)[O-],13.4% (active)
21,O=C(Nc1cccc(F)c1)NC1CCCCCCC1,12% (active)
22,Cc1ccc(Cn2c(C)c(C(=O)NCc3ccccc3C(F)(F)F)sc2=O)cc1,0.6%
23,COc1ccc(-c2cc(-c3nnc(SCC(=O)Nc4cccc5ccccc45)n3N)[nH]n2)cc1,-2.51%

row,SMILES,inhibition
1,O=C(COC(=O)CNS(=O)(=O)c1ccccc1)NC12CC3CC(CC(C3)C1)C2,-1.46%
2,Cc1ccc(NC(=O)CN(C)C(=O)COC(=O)C(C)(C)Oc2ccc(Cl)cc2)cc1,1.09%
3,O=C(NCc1ccccc1)C1c2ccccc2OCC(=O)N1C1CC1 (stereo unspecified),4.12%
4,COC(=O)c1c(C)c(C)nc(N)c1C#N,-2.53%
5,CN(CC(=O)Nc1ccccc1[N+](=O)[O-])Cc1ccc(Br)cc1,1.93%
6,O=C(NC1CCCCC1)C1CCCN(S(=O)(=O)c2ccc(Br)s2)C1 (stereo unspecified),1.07%
7,Cc1sc2ncn(CC(=O)NCCN(C)C)c(=O)c2c1S(=O)(=O)N1CCC(C)CC1,-1.59%
8,CCOc1ccc(-n2cnnn2)cc1S(=O)(=O)N1CCC(C)CC1C (stereo unspecified),-0.48%
9,O=C(CSc1ccc([N+](=O)[O-])cn1)Nc1ccc(N2CCOCC2)c(Cl)c1,4.47%
10,O=c1[nH]c(=O)c2nc3ccccc3nc2[nH]1,-0.15%
11,CC(=O)c1c(C)oc2ccc(NS(=O)(=O)c3ccc(C(=O)O)cc3)cc12,2.43%
12,Cc1cc(=O)oc2cc(OCC(=O)Nc3nnc(C4CC4)s3)ccc12,4.82%
13,Cc1c(CCC(=O)N[C@@H](CC(C)C)C(=O)O)c(=O)oc2c(C)c3oc4c(c3cc12)CCCC4,0.56%
14,CC1(C)CC(N2CCN(C(c3ccccc3)c3ccccc3)CC2)=CC(=[N+]2CCCCC2)C1,20.5% (active)
15,CCOC(=O)C1CCN(CC(=O)Nc2ccc(OC)c(S(=O)(=O)N3CCCCC3)c2)CC1,2.37%
16,CCC(C(=O)OC)n1cnc2scc(-c3ccc(C)cc3)c2c1=O (stereo unspecified),2.37%
17,CCc1ccc(N(CC(=O)NCc2cccnc2)S(=O)(=O)c2ccccc2)cc1,-1.98%
18,CCCCN(C1CCS(=O)(=O)C1)S(=O)(=O)c1ccc(C(C)C)cc1 (stereo unspecified),0.44%
19,CC(C)C[C@@H](CO)N1CCN(Cc2ccc(O)cc2)CCC1=O,-1.07%
20,COc1ccccc1NC(=S)N1CCC(NC(=O)C23CC4CC(CC(C4)C2)C3)CC1,-2.86%
21,Cc1cc(=O)[nH]c(SCC(=O)Nc2ccc(Cl)cc2C)n1,6.53%
22,COc1cccc(CNC(=O)COC(=O)CN2C(=O)NC3(CCCCC3C)C2=O)c1 (stereo unspecified),1.52%
23,Cc1cc(C)c(OCC(=O)N(Cc2cccs2)C2CCS(=O)(=O)C2)c(C)c1 (stereo unspecified),2.35%

row,SMILES,inhibition
1,O=C(O)COCC(=O)NCc1csc2ccc(Cl)cc12,2.32%
2,COc1cc(NC(=O)C2CCCN(S(=O)(=O)c3ccc(C(C)(C)C)cc3)C2)cc(OC)c1 (stereo unspecified),5.8%
3,O=C(NC1CCC(O)CC1)c1ccccc1OCc1ccc(F)cc1 (stereo unspecified),-4.15%
4,O=C(C1CCCN1S(=O)(=O)c1ccccc1)N1CCc2ccccc2C1 (stereo unspecified),3.88%
5,N#Cc1ccc(C2N=C(c3ccccc3)NO2)cc1 (stereo unspecified),9.48%
6,COCCCn1c(SCC(=O)Nc2oc(C)c3c(C)n[nH]c(=O)c23)nc2sc3c(c2c1=O)CCC3,-6.64%
7,COc1c(O)cc2oc(-c3ccc(O)c(O)c3)cc(=O)c2c1O,29.5% (active)
8,O=C(Nc1cccnc1)c1cccc(S(=O)(=O)N2CCCC2)c1,3.63%
9,Cc1cccc(C)c1NC(=O)C(c1cccc(F)c1)N1CCN(C)CC1 (stereo unspecified),-2.52%
10,CCCN(CCC)C(=S)Nc1cc(C(=O)OC)ccc1C(=O)OC,-1.86%
11,CSCCC(NC(=O)COc1ccccc1)C(=O)Nc1ccc(C)cc1 (stereo unspecified),-0.75%
12,Cn1ccnc1SCC(=O)Nc1ccc2c(c1)OCCO2,2.46%
13,Cc1ccc(-n2c(SCC(=O)Nc3cccc4ccccc34)nnc2-c2ccccn2)cc1,2.33%
14,O=C(Oc1cccc(NC2=NS(=O)(=O)c3ccccc32)c1)c1ccncc1,0.38%
15,Cc1cc(NC(=O)CN2C(=O)NC(C)(CCc3ccccc3)C2=O)no1 (stereo unspecified),0.2%
16,COc1cccc2c1CCC(NC(C)=O)C2=O (stereo unspecified),0.33%
17,S=C(NCc1ccco1)NCc1ccccc1Cl,-2.97%
18,N/C(=N\OC(=O)Cc1ccc([N+](=O)[O-])cc1)c1ccccn1,5.64%
19,CC(C)Cn1c(N)c(C(=O)NCc2cccs2)c2nc3ccccc3nc21,44% (active)
20,O=C(Nc1cccc(F)c1)NC1CCCc2ccccc21 (stereo unspecified),4.99%
21,O=C(NCc1ccccc1)C1CCN(C(=O)Cc2ccccc2)CC1,0.8%
22,COCc1c(N)c(C)nc(Cl)c1C#N,11.8% (active)
